DT40 TDP1 CPT: qHTS for Inhibitors of human tyrosyl-DNA phosphodiesterase 1 (TDP1): qHTS in cells in presence of CPT | actives 12% (n = 420,000) | chicken DT40 Tdp1-/-;hTDP1 cells + 20 nM CPT, ATP luminescence, 48 h | Potency, µM (series often up to 46.2 µM), inactives show top-dose activity change, negative = growth inhibition, actives largely listed as inhibitors; further: potency means the concentration at half of the fitted maximal effect; on the % scale 0 is the no-effect control and ±100 the full control effect; nearly all actives have a fitted effect of over 55% in size
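Cell growth measured by CellTiter-Glo luminescence after a minimum 48 h, 37 C compound exposure with 20 nM CPT in Tdp1-knockout DT40 cells stably expressing hTDP1, seeded 400/well; qHTS titration format.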
MCF10A rereplic: A quantitative high throughput screen for small molecules that induce DNA re-replication in MCF 10a normal breast cells; AID 624296, 2012; MCF 10A DNA re-replication, Hoechst nuclear intensity, 48 h; Potency, µM (titrated, usually from 46.1 µM), for the others: at the highest dose activity, positive = re-replication, most hits filed as activators; actives 2.9% (n = 350,000); further: potency means the concentration at half of the fitted maximal effect; % of control where 0% means no effect; nearly all actives have a fitted effect of over 50% in size
SW480 rerep: A quantitative high throughput screen for small molecules that induce DNA re-replication in SW480 colon adenocarcinoma cells; actives 1.8% (n = 340,000); Potency, µM (series often up to 46.1 µM), for inactives: at the highest dose re-replication activation, usual class: activators; SW480 DNA re-replication, Hoechst DNA content imaging, 48 h; further: potency means the concentration at half of the fitted maximal effect; % of control where 0% means no effect; nearly all actives have a fitted effect of over 55% in size
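Image-based read-out: total Hoechst fluorescence of nuclei (405 nm excitation, 500-530 nm emission), with hits raising the fraction of high-intensity nuclei. SW480 colon cells incubated 48 hr with compounds at 37 C.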
IL-1B inflam inh: qHTS for Inhibitors of Inflammasome Signaling: IL-1-beta AlphaLISA Primary Screen. THP-1 LPS/ATP IL-1B secretion, AlphaLISA, 16 h; active compounds read low. activity change, % at 57.5 µM. actives 4.7% (n = 360,000). AID 743279, 2014; in the data active means activity change below about -50%; inconclusive means mostly about -30% to -49%; further: on the % scale 0 is the no-effect control and ±100 the full control effect
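THP-1 cells pretreated 1 hr with compounds (up to 57.5 uM final), then stimulated with LPS (250 ng/mL final) plus ATP (1.25 mM final); secreted IL-1B measured by AlphaLISA after 16 hr, decreased signal indicating inhibition.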
DT40 TDP1 no CPT: qHTS for Inhibitors of human tyrosyl-DNA phosphodiesterase 1 (TDP1): qHTS in cells in absence of CPT; DT40 Tdp1-/- hTDP1 cells, no CPT, ATP luminescence, 48 h; Potency, µM (highest dose often 46.2 µM), for inactives: top-dose activity change, negative = growth inhibition, hits mostly inhibitors; actives 15% (n = 420,000); further: potency means the concentration at half of the fitted maximal effect; on the % scale 0 is the no-effect control and ±100 the full control effect; nearly all actives have a fitted effect of over 55% in size
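DT40 Tdp1-/-;hTDP1 cells, no CPT (DMSO vehicle only), 400 cells/well; compounds pin-transferred; ≥48 hr, 37 °C; CellTiter-Glo 30 min RT dark, luminescence read.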
Chronic BCR inh: qHTS Assay to Find Inhibitors of Chronic Active B-Cell Receptor Signaling; ABC-DLBCL IkBa-CBG/CBR reporter, luminescence ratio, 4 h; Potency, µM (titrated, usually from 46.1 µM), for the others: at the top dose activity change, negative = inhibition, actives largely listed as inhibitors; actives 0.05% (n = 340,000); AID 493014, 2011; active means well fitted inhibition curve with a large enough effect in the signal ratio, with a control signal flat, not every such curve was filed as active; inconclusive means small, poorly fitted or top-dose-only effect, or effect the other way, or a change in a side signal; the % refers to the signal ratio;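 further: potency means the concentration at half of the fitted maximal effect; plate controls were basal doxycycline-induced cells for no effect and cells given 10 µM MG132 for full effect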
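Doxycycline induced both beetle luciferases in TMD8 lymphoma cells; IKK-driven degradation limits the IkappaBalpha-fused green signal, while red luminescence normalises for cell number and nonspecific effects. Compounds tested up to 46 uM, 4 hrs.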
Active calls of the source: *; ? = inconclusive; . = not tested or not shown; [ ] = dose if it differs, or a comment. In the library only some 19% were active in any assay of this set; here they are far more common. Unless noted, the call rests on the fitted dose curve; in most records, active means well fitted curve in the direction sought with a large enough effect; inconclusive means small, poorly fitted or top-dose-only effect, or another doubt; inactive means no such curve, though single readings can be large; an effect the other way counts as inactive or inconclusive.

SMILES	DT40 TDP1 CPT	MCF10A rereplic	SW480 rerep	IL-1B inflam inh	DT40 TDP1 no CPT	Chronic BCR inh
N#CC(C#N)=Cc1ccc(C=C(C#N)C#N)cc1	3.66µM*	?	?	-82.8*	4.61µM*	-2.8%
O=C1C(=O)N(c2ccccc2)P(=O)(N(CCCl)CCCl)N1c1ccccc1	-1.6%	-26.3%	-7.9%	-7.1	-0.8%	.
Cc1ccc(C2=NCC(=O)Nc3ccc(Br)cc32)cc1	-0.5%	?	1.2%	24.9	?	?
COc1ccc(C=O)cc1	16.7%	9.8%	7.3%	0.0	-12.6%	-1.1%
O=C(Nc1ccc(Br)cc1)c1nn(C23CC4CC(CC(C4)C2)C3)cc1Br	?	-9.8%	1.1%	19.7	14.6µM*	-16.8%
N#Cc1ccc2nc(-c3ccc(CN4CCC(n5c(=O)[nH]c6ccccc65)CC4)cc3)c(-c3ccccc3)nc2c1	5.8µM*	.	.	-66.2*	9.2µM*	.
C/C(=N\NC(=O)c1ccc2ccccc2c1)c1cccs1	?	1.1%	-0.4%	-20.2	-4.5%	?
c1ccc(CN2CCC3(CCNCC3)CC2)cc1	4.61µM*	.	.	.	3.26µM*	.
Cc1ccc(Cl)cc1N1CCN(c2ncnc3c2nc2n3CCCC2)CC1	?	.	.	.	18.4µM*	.
O=C1NC(=O)C(=Cc2cc(Cl)ccc2OCc2ccc(C(=O)O)cc2)C(=O)N1	-0.1%	0.92µM*	?	76.2	-2.3%	?
COc1ccc(C)cc1NC(=O)c1cccn(Cc2ccccc2Cl)c1=O	-29.0%	.	.	.	-1.1%	.
O=C1C2CCN(CC2)C12CC2c1ccc(C(F)(F)F)cc1 (configuration not stated)	26.3%	-0.1%	-4.2%	-3.0	-24.1%	6.4%
CC1CCN(C(=O)CCl)CC1	?	2.8%	-1.7%	?	16.4µM*	-1.6%
COc1cc(/C=N/n2cnnc2)ccc1OC(=O)N(C)C	-21.3%	0.7%	-2.5%	14.6	-8.9%	?
Cc1ccc(-n2nc3c(N4CCC(C(=O)NCCc5ccccc5)CC4)nnc(C)c3c2C)cc1	4.61µM*	.	.	.	5.8µM*	.
Cc1nc2cc(OC(=O)N(C)Cc3cccc(-c4ccncc4)c3)ccc2s1	?	.	.	?	18.4µM*	.
COC(=O)c1ccccc1-n1c(C)nc2ccccc2c1=O	-26.0%	-5.1%	0.9%	2.5	?	-3.0%
Fc1ccc(Cn2nnnc2CN2CCC(n3nnc4cc(C(F)(F)F)ccc43)CC2)cc1	18.4µM*	25.9µM*	-5.8%	?	?	?
CCC1CCCCN1Cc1ccc(CNS(=O)(=O)c2ccc3c(c2)oc(=O)n3C)o1 (configuration not stated)	-9.2%	-181.4%[0.0737 µM]	5.8%	47.4	-13.1%	?
OC(CN1CCCCC1)c1c[nH]c2ccccc12 (configuration not stated)	-10.8%	4.1%	-2.2%	-14.3	3.8%	-1.1%
CN(C)C(=O)On1c(-c2ccccc2)nc2ccc(Cl)cc21	?	26.0%	0.3%	-21.1	29.1µM*	?
Cc1cc(C=C2C(=O)N(C)C(=O)N(C)C2=O)c(C)n1-c1ccccc1	-2.0%	4.5%	3.2%	1.9	3.1%	-6.5%
O=C(CF)NC(NC(=S)Nc1ccccc1O)C(Cl)(Cl)Cl (configuration not stated)	?	?	-10.9%	-6.6	-42.1%	?
Cc1cccc(NC(=O)c2ncn3c2C(=O)NC[C@@H]3C)c1	-4.3%	.	.	-17.6	?	.
CC(C)C(=O)NC(Oc1ccccc1Cl)C(Cl)(Cl)Cl (configuration not stated)	-22.9%	-7.2%	-6.3%	16.8	-16.5%	-4.4%
SMILES	DT40 TDP1 CPT	MCF10A rereplic	SW480 rerep	IL-1B inflam inh	DT40 TDP1 no CPT	Chronic BCR inh
CCCCn1c(=O)c(C(=O)Nc2ccccc2)c(O)c2ccccc21	3.66µM*	-1.6%	0.9%	17.5	4.11µM*	8.5%
Cc1oc2ccc(O)c(CN3CCCCCC3)c2c1C(=O)Nc1cccc(Cl)c1C	3.66µM*	.	.	.	5.8µM*	.
Cc1ccc(C(=O)/C=C/Nc2ccccc2C(N)=O)cc1	-15.2%	1.7%	-0.8%	-23.0	-25.2%	?
Nc1ccc(C2(c3ccc(N)cc3)CN3CCC2CC3)cc1	18.4µM*	-2.9%	-22.2%	4.3	13µM*	15.0%
CCCCC1C(=O)NC(=S)NC1=O	.	.	.	.	.	-8.4%
CCN(CC)c1ccc(/C=N/c2sc3c(c2C#N)C2CCN3CC2)c(O)c1	18.4µM*	?	4.7%	-10.0	23.1µM*	0.9%
CCOP(=O)(c1ccc(N(C)C)cc1)C(O)c1ccc(C)cc1 (configuration not stated)	-0.1%	-6.3%	-8.8%	10.2	-19.6%	?
CC1([N+](=O)[O-])COP(=O)(NC2CCCC2)OC1 (configuration not stated)	-12.1%	-3.3%	?	0.0	-1.3%	.
Cc1ccc([C@@H]2CC(=O)[C@@H]3CN(S(=O)(=O)c4ccccc4C)[C@H](c4ccc(Cl)cc4)C[C@@H]3N2S(=O)(=O)c2ccc(C)cc2)cc1	?	.	.	49.5	25.9µM*	.
CCOc1ccc(C(=O)CC(NCc2cccs2)C(=O)O)cc1 (configuration not stated)	8.2µM*	?	?	-15.1	16.4µM*	?
CC(=O)c1ccc2c(c1)C1C(Cl)C(Sc3ccccc3[N+](=O)[O-])CC1C(c1ccccc1[N+](=O)[O-])N2 (configuration not stated)	10.3µM*	1.6%	0.9%	-20.2	13µM*	-6.7%
COc1ccc(C(=O)NC(=S)N2C[C@H]3C[C@H](C2)c2cccc(=O)n2C3)cc1	18.5%	2.5%	10.7%	-0.6	2.9%	?

Screening results (PubChem)
